This is a sample that favours compounds with a hit; in the whole collection about 6.9% have one here.
SKKanGAS inh: S. pyogenes SKKanGAS growth inhibitors in kanamycin, primary screen, streptokinase expression inhibitor project, SKKanGAS strain, BacTiter-Glo luminescence | 6 h | inhibition, % at 7.5 µM | 1.3% of 300,000 active;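 active means mean replicate score, as percent of positive control median, at least 50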;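 further: strain carries kanamycin resistance gene driven by streptokinase promoter and grows in 40 µg/ml kanamycin; loss of luminescence reflects streptokinase promoter inhibition or plain growth inhibition; 0% = median of DMSO wells and 100% = positive control at its reference dose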
Beta apoptosis: inhibitors of cytokine-induced beta cell apoptosis, primary screen, luminescence | INS-1E cytokine-induced death, ATP luminescence, 48 h; percent of positive-control rescue, neutral wells zero | 0.8% of 300,000 active | protection from apoptosis, % (no concentration beside the values);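 active means Every replicate reaches about 75%, or at least half do and their mean reaches it too, limit read from the data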;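 further: 0% = cytokine-treated negative control wells and 100% = positive control rescue; higher means more ATP so stronger rescue from cytokine killing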
CSC inhib: cancer stem cell viability inhibitors, primary screen, luminescence. cancer stem cell-like cells viability. 1.1% of 300,000 active. inhibition, % at 7.5 µM; in the data active means inhibition above about 75%; tested in HMLE shEcad cells
Mdm2-MdmX inh: inhibitors of human Mdm2-MdmX association, primary screen, cell-based, luminescence, split luciferase, SaOS-2, uHTS. Protein Mdm4 (Homo sapiens) + E3 ubiquitin-protein ligase Mdm2 (Homo sapiens), …. SaOS-2 split-luciferase Mdm2/MdmX complementation. inhibition, % at 8 µM. 3% of 330,000 active;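 active means inhibition of at least 50% at 8 µM in the primary screen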
Target sequence (O15151 whole entry, looked up): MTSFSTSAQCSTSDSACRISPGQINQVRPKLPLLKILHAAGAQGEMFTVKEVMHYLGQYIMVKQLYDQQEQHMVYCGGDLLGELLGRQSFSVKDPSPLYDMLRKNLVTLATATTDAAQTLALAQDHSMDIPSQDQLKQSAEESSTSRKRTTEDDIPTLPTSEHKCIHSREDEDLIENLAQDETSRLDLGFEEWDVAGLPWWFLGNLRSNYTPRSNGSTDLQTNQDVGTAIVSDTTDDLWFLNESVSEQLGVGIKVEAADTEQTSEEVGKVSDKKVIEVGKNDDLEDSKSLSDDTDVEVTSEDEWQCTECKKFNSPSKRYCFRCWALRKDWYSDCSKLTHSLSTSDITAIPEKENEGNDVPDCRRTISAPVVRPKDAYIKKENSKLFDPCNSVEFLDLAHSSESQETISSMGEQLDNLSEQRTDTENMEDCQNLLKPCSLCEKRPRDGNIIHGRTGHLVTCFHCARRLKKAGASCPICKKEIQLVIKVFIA
Target sequence (Q00987 whole entry, looked up): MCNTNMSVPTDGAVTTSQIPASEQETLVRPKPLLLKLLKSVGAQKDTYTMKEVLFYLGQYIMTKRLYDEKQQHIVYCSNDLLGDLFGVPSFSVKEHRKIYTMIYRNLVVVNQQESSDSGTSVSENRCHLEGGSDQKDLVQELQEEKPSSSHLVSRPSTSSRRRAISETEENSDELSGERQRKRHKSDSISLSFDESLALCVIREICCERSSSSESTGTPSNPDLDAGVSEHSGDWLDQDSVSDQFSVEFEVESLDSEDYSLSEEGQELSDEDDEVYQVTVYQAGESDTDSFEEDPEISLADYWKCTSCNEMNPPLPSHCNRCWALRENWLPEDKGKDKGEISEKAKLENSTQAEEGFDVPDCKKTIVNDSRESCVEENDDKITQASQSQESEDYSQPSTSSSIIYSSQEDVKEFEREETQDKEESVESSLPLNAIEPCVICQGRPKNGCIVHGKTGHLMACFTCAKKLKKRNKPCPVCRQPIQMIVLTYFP
NR3A LBD binder: binders of NR3A ligand-binding domain, primary screen, biophysical, differential scanning fluorimetry, uHTS; Glutamate receptor ionotropic, NMDA 3A (GRIN3A) ligand-binding domain; 2.5% of 340,000 active; Tm shift relative to glycine control, % at 25 µM; NR3A LBD differential scanning fluorimetry, Tm shift; 0% = protein alone, 100% = glycine-bound protein;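 active means melting temperature shift of at least 10% of the positive control shift, at one fixed dose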
MPTP block: mitochondrial permeability transition pore inhibitors, primary screen, biochemical, isolated mouse mitochondria, absorbance. inhibition, % at 10 µM. AID 602449, 2012. Ca2+ swelling absorbance, 30 min. 1.4% of 360,000 active;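 active means inhibition of 50% or more, scaled per plate between neutral and stimulator controls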;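 further: 0% = DMSO wells given calcium and 100% = 1 mM EGTA wells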
The depositor's hits bear a star.

Screening Cc1c(C(=O)Nc2ccc(OCc3ccccc3)cc2)cccc1[N+](=O)[O-] returned SKKanGAS inh -0.8, Beta apoptosis 6.2, CSC inhib 19.1, Mdm2-MdmX inh 8.7, NR3A LBD binder -9.3 and MPTP block 0.6.
CCc1c(C)nc(SCC(=O)c2cccs2)c(C#N)c1C was read as SKKanGAS inh 39.5, Beta apoptosis 5.5, CSC inhib 17.0, Mdm2-MdmX inh -102.2, NR3A LBD binder -8.6 and MPTP block 2.4.
`Clc1ccccc1C(c1ccccc1)(c1ccccc1)n1ccnc1` gave SKKanGAS inh 49.9*, Beta apoptosis 25.2, CSC inhib 29.2, Mdm2-MdmX inh 21.6, NR3A LBD binder -6.8 and MPTP block -0.6.
Screening O=C1NN(c2ccccc2)C(=O)/C1=C/c1ccc(-c2ccc(Cl)c(C(=O)O)c2)o1 returned SKKanGAS inh -10.3, NR3A LBD binder -2.4 and MPTP block 1.9.
For CC/C(=N/NC(=O)c1ccccc1O)c1c(C)[nH]n(-c2ccccc2)c1=O the results were SKKanGAS inh 95.4*, Beta apoptosis 36.2, CSC inhib 81.4*, Mdm2-MdmX inh 17.2, NR3A LBD binder 2.9 and MPTP block 20.1.
`COc1ccc(C(=O)Nc2ccc3c(c2)Cc2ccccc2-3)cc1` gave SKKanGAS inh 21.5, CSC inhib 11.4, Mdm2-MdmX inh -2.1, NR3A LBD binder 17.0* and MPTP block 2.5.
`Cc1ccc(C(=O)Nc2ccc(OCc3ccccc3)cc2)s1` gave SKKanGAS inh 0.8, Beta apoptosis 4.3, CSC inhib -1.3, Mdm2-MdmX inh 4.2, NR3A LBD binder 14.8* and MPTP block 1.4.
Screening Oc1c(Br)cc(Br)cc1/C=N/n1c(-c2ccccc2)n[nH]c1=S returned SKKanGAS inh 3.3, Beta apoptosis -9.1, CSC inhib 1.4, Mdm2-MdmX inh 9.7, NR3A LBD binder -2.9 and MPTP block -1.6.
`Cc1cc(C(=O)N/N=C/c2ccc(-c3cccc(Cl)c3)o2)n[nH]1` gave SKKanGAS inh -0.3, Beta apoptosis -1.3, CSC inhib -12.7, Mdm2-MdmX inh 22.7, NR3A LBD binder 16.2* and MPTP block 3.5.
For CCCn1nc(C(=O)Nc2cc(S(=O)(=O)Nc3ccc(OC)cc3)ccc2O)c2ccccc2c1=O the results were Beta apoptosis 2.6, CSC inhib -5.0, Mdm2-MdmX inh -6.7, NR3A LBD binder 27.1* and MPTP block 6.1.
`Cc1ccc(S(=O)(=O)C[C@@H]2OC3CCCCC3N2S(=O)(=O)c2ccc(C)cc2)cc1` (some centres not stated) gave MPTP block -0.3.
Screening CCOC(=O)c1c(NC(C)=O)sc2c1CCN(Cc1ccccc1)C2 returned SKKanGAS inh -3.0, Beta apoptosis -4.5, CSC inhib 12.3, Mdm2-MdmX inh 22.0, NR3A LBD binder 0.5 and MPTP block 2.1.
Screening CNC(=O)c1ccc(NC(=O)Nc2ccccc2)cc1 returned SKKanGAS inh 3.4, Beta apoptosis -0.6, CSC inhib 3.6, Mdm2-MdmX inh -16.1, NR3A LBD binder 25.5* and MPTP block 0.6.
Screening C/C(=N/NS(=O)(=O)c1cc(C)ccc1C)c1c[nH]c2ccccc12 returned SKKanGAS inh -3.3, Beta apoptosis 1.2, Mdm2-MdmX inh 25.1, NR3A LBD binder 29.0* and MPTP block 3.5.
`Cc1ccc(-c2nc(N)c3c(-c4ccc(C)cc4)nn(C(C)(C)C)c3n2)cc1` gave SKKanGAS inh -7.6, Beta apoptosis -1.2, CSC inhib -7.4, Mdm2-MdmX inh 8.8, NR3A LBD binder -2.1 and MPTP block 0.6.
For CC(=O)Nc1ccc(Nc2nc(C)nc3c2oc2ccccc23)cc1 the results were SKKanGAS inh 16.2, Beta apoptosis 14.8, CSC inhib -8.9, Mdm2-MdmX inh 24.6, NR3A LBD binder 2.0 and MPTP block 0.4.
Screening Cc1cc(=O)[nH]c(SCC(=O)Nc2ccc(F)cc2)c1C#N returned SKKanGAS inh 22.8, Beta apoptosis -1.5, CSC inhib -10.8, Mdm2-MdmX inh 10.8, NR3A LBD binder -0.4 and MPTP block 6.1.
For C/C(=N\NC(=O)Cc1c[nH]c2ccccc12)c1ccc2ccccc2c1 the results were SKKanGAS inh 12.8, Beta apoptosis -12.9, CSC inhib 14.4, Mdm2-MdmX inh 17.3, NR3A LBD binder 15.1* and MPTP block -0.2.
Cc1cccc(CNc2ccc(S(=O)(=O)N3CCCCC3)cc2)c1 was read as Beta apoptosis 101.3*, Mdm2-MdmX inh 11.0, NR3A LBD binder -1.7 and MPTP block 0.2.
For CC(=O)[C@@]1(O)C(C)CC2C3C=C(C)C4=Cc5c(cnn5-c5ccccc5)C[C@]4(C)C3C(O)C[C@@]21C (some centres not stated) the results were SKKanGAS inh 63.8*, Beta apoptosis -2.2, CSC inhib 99.8*, NR3A LBD binder 1.6 and MPTP block -0.3.
Screening OCC[C@@H]1C[C@@H](O)[C@H](O)[C@@]2(CCc3ccccc3CO2)O1 returned SKKanGAS inh 9.9, Beta apoptosis -6.5, CSC inhib -4.3, Mdm2-MdmX inh 7.2, NR3A LBD binder 0.9 and MPTP block 0.6.
`O=C(COC(=O)C1CC(=O)N(CCc2ccccc2)C1)c1ccc[nH]1` (configuration not stated) gave Beta apoptosis -7.6, CSC inhib -10.9, Mdm2-MdmX inh 0.5, NR3A LBD binder 1.0 and MPTP block 0.7.
Screening Cc1cccc(-c2nnc(-c3ccc4ccccc4c3)o2)c1 returned NR3A LBD binder -11.4 and MPTP block -0.1.
c1ccc(-c2c3ccccc3nc3[nH]c4ccccc4c23)cc1 was read as SKKanGAS inh 96.1*, Beta apoptosis 2.7, CSC inhib 78.6*, Mdm2-MdmX inh 29.3, NR3A LBD binder -6.9 and MPTP block 1.8.
Cc1ccc(NC(C(=O)c2ccccc2)c2ccccc2)cc1 (configuration not stated) was read as NR3A LBD binder -0.2 and MPTP block 0.3.
`CCCCn1c(N)c(N(CCOC)C(=O)COC(=O)CCOc2ccccc2)c(=O)[nH]c1=O` gave SKKanGAS inh -12.9, CSC inhib -2.9, Mdm2-MdmX inh -2.4, NR3A LBD binder 1.5 and MPTP block -0.6.
`O=C(COc1ccc(Cl)cc1)Nc1nc(-c2cccs2)cs1` gave SKKanGAS inh 20.2, Beta apoptosis -0.4, CSC inhib 7.3, Mdm2-MdmX inh -2.6, NR3A LBD binder 3.3 and MPTP block -2.9.
Cc1cc(NC(=O)COC(=O)C2CC(=O)N(c3ccc(C)c(Cl)c3)C2)no1 (configuration not stated) was read as SKKanGAS inh -1.6, Beta apoptosis -6.3, CSC inhib -4.9, Mdm2-MdmX inh 17.1, NR3A LBD binder 20.6* and MPTP block -0.1.
CCCn1nc(C(=O)Nc2ccc(S(=O)(=O)Nc3nccs3)cc2)c2ccccc2c1=O was read as SKKanGAS inh 23.1, Beta apoptosis -13.7, CSC inhib 3.6, Mdm2-MdmX inh 29.5, NR3A LBD binder -2.2 and MPTP block -5.5.

Screening data: PubChem, several laboratories
